Screening data as filed in PubChem.
Only some compounds are listed: those with a hit (about 8.3% of all), similar ones and a draw of the others.
HCV inh = inhibitors of hepatitis C virus infection | Huh7.5.1 HCVcc-Cre infection, luciferase reporter, 44 h | Potency, µM (doses to about 41.8 µM), for inactives: top-dose activity change, negative = inhibition, most hits filed as inhibitors | actives 3.4% (n = 340,000) | AID 651820; also: potency is read from the fitted curve at half-maximal effect
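Antiviral activity was scored by luciferase reporter output from cells infected with HCVcc-Cre (~0.5 moi) in presence of compound, 44 h infection period, cells seeded 1,000/well 4 h prior.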
HCMV antiviral = inhibitors of human cytomegalovirus. HFF cells, HCMV-luciferase reporter, 72 h; hits give low values. activity change, negative = inhibition, % at 57.5 µM. AID 1259415. actives 4.5% (n = 410,000); in the data active = activity change below about -60%; inconclusive = no clear call, values can overlap the other calls; inactive = above about -39%
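Screen run at 2 compound doses on HFFs infected with reporter HCMV, MOI 1 PFU/cell. Luciferase activity from cell lysates at 72 h post infection gave inhibition relative to buffer-only and Salinomycin wells.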
Marburg entry inh = inhibitors of Marburg virus binding or cell entry | Marburg virus pseudotyped entry inhibition, cell reporter | Potency, µM (doses to about 37.8 µM), without a hit: top-dose activity change, negative = inhibition, actives largely listed as inhibitors | actives 1.8% (n = 300,000); calls by dose curve; tested in HEK293 cells; also: potency is read from the fitted curve at half-maximal effect
LASV entry inh = Lassa virus entry inhibition; Lassa virus pseudotype entry inhibition, cell reporter; actives 1.2% (n = 300,000); Potency, µM (highest dose often 37.9 µM), for inactives: at the highest dose activity change, negative = inhibition, most hits filed as inhibitors; calls by dose curve; tested in HEK293 cells; also: potency is read from the fitted curve at half-maximal effect; nearly all actives have a fitted effect of over 50% in size
FMDV antiviral = foot and mouth disease virus antiviral activity; FMDV antiviral cell-based qHTS; AID 1159524; actives 1.2% (n = 410,000); Potency, µM (series often up to 57.9 µM), for inactives: at the highest dose activity change, negative = inhibition, most hits filed as inhibitors; calls by dose curve; tested in HEK293T cells; also: read-out not given here; potency is read from the fitted curve at half-maximal effect; nearly all actives have a fitted effect of over 45% in size
Giardia FBPA inh = blocks Giardia fructose-bisphosphate aldolase activity | A8B2U2 | purified Giardia FBPA | Potency, µM (highest dose often 59.6 µM), for inactives: at the highest dose activity, negative = inhibition, actives largely listed as inhibitors | actives 0.71% (n = 290,000); also: potency is read from the fitted curve at half-maximal effect; nearly all actives have a fitted effect of over 55% in size
Target sequence (A8B2U2 whole entry, looked up): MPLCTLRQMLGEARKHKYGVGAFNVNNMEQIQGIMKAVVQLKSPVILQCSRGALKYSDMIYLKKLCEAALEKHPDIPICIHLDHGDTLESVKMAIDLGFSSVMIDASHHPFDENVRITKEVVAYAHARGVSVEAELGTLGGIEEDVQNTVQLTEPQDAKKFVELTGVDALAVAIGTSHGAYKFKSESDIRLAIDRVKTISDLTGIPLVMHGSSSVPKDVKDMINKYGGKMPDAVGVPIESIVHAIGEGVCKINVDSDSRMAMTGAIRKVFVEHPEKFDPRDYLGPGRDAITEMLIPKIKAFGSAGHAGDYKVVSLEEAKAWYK
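Giardia FBPA (40 nM reagent) was preincubated 10 min at RT with compound (up to 57.5 uM final), then substrate plus GAPDH/TPI/NAD/arsenate coupling system with diaphorase/resazurin was added; resorufin fluorescence (525/598 nm) was read after 20 min.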
* marks the source's active call; other numbers are inactive results; ? = inconclusive; / = no result given; [ ] = another dose, or the depositor's remark. Unless noted, calls follow the shape of the dose curve; as a rule, active = well fitted curve in the direction sought with a large enough effect; inconclusive = small, poorly fitted or top-dose-only effect, or another doubt; inactive = no such curve, though single readings can be large; an effect the other way counts as inactive or inconclusive. % is scaled to controls: 0 for no effect and ±100 for the full control effect.

SMILES	HCV inh	HCMV antiviral	Marburg entry inh	LASV entry inh	FMDV antiviral	Giardia FBPA inh
Nc1ccccc1C(=O)NNC1=C(C(=O)C(F)(F)F)CCC1	?	-85*	6%[46.1 µM]	-21%	7%	5%
COC(=O)c1ccc(NC(=O)Nc2cccc(F)c2)cc1	10µM*	-11	?	?	-1%	-2%
Cn1c(-c2cccs2)[n+](C)c2ccccc21	11µM*	-8	?	9%[46.1 µM]	-5%	-22%
O=C(NCc1ccccn1)c1cnn(-c2ncc3c(n2)-c2ccccc2CC3)c1C1CC1	/	/	/	/	-12%	/
COc1ccc(C(c2nnnn2Cc2ccc(F)cc2)N2CCN(c3ccccc3)CC2)cc1 (stereo not drawn)	-11%	21	?	?	-6%	3%
C[C@H](O)[C@@H]1CN2CCc3c([nH]c4ccc(-c5ccc6c(c5)OCO6)cc34)[C@@H]2C[C@@H]1N(C)C(=O)NC1CCCCC1	/	-86*	/	/	-2%	/
COc1cccc(C(=O)Nc2cc(NC(=O)c3cccs3)ccc2C)c1OC	10µM*	-4	/	/	0%	-5%
Cc1ccc(-n2c(Cl)c(Cl)nc(Cl)c2=O)cc1	7.1µM*	/	?	7.3µM*	7.1µM*	1%
Cc1ccc(NC(=O)c2cc(S(=O)(=O)N3CCc4ccccc43)cn2C)cc1	?	-16	/	/	?	6%
C[C@H](CO)N1C[C@H](C)[C@H](CN(C)S(=O)(=O)c2cccs2)Oc2ccc(NC(=O)Nc3ccc4c(c3)OCO4)cc2CC1=O	-4%	-69*	/	/	-25%	/
O=C(COC(=O)c1ccc(O)cc1)Nc1ccc(S(=O)(=O)N2CCOCC2)cc1	-1%	9	/	/	-14%	/
COc1cccc(OCc2cc(/C=N/Nc3ccc(C(=O)O)cc3)ccc2OC)c1	0%	9	-2%	/	0.89µM*	-5%
COc1ccc(NC(=O)C(NC(=O)Cc2cccs2)c2ccc(C)cc2)cc1 (stereo not drawn)	-8%	-2	16%	-6%	7%	3%
Cc1cc(C)c2c(CN(Cc3ccccc3)Cc3ccccc3)cc(=O)oc2c1	/	?	/	22µM*	-9%	/
CC(=O)/C(N=Nc1ccc2c(c1)OCCO2)=C(\C)O	-24%	-71*	?	?	1.3µM*	-2%
COc1cc(OC)cc(C(=O)Nc2cccc(C(C)=O)c2)c1	-17%	39	13%	22%	0%	23%
COc1ccc(OC)c(S(=O)(=O)NCc2ccc3c(c2)CCN3C(=O)c2cccc(C)c2)c1	/	-80*	/	?	-8%	/
COc1ccc(CN2CCC(C(=O)Nc3ccc(Oc4cccnc4)cc3)CC2)cc1	?	-75*	?	?	?	/
COc1ccc(NC(=O)C(NC(=O)Cc2cccs2)c2ccccc2)cc1 (stereo not drawn)	2%	-68*	?	-1%	24%	8%
CCOC(=O)c1sc(NC(=O)CSc2nnc(Cc3ccccc3)o2)c(C(=O)OCC)c1C	6.3µM*	0	?	-19%	-13%	-4%
O=C(CN1C(=O)c2cccc3cccc(c23)C1=O)N1CCN(Cc2ccc3c(c2)OCO3)CC1	22µM*	-16	-8%	-7%	?	0%
O=C(CCCN1C(=O)c2ccccc2C1=O)N1CC[C@@H](c2ccccc2)C1	/	/	0%	/	/	/
C/C=C\C1=CCCC1Nc1ncnc2ccc(-c3c(C)noc3C)cc12 (stereo not drawn)	/	/	/	/	/	-6%
COc1cccc(COc2cc(-n3cnc4ccccc43)sc2C(N)=O)c1	/	/	/	5µM*	/	/
COc1ccc(S(=O)(=O)c2cn(C)c3cc(N4CCCCCC4)c(F)cc3c2=O)cc1	/	2	/	-4%[46.1 µM]	-13%	/
SMILES	HCV inh	HCMV antiviral	Marburg entry inh	LASV entry inh	FMDV antiviral	Giardia FBPA inh
COc1ccc(C(=O)c2no[n+]([O-])c2C(=O)c2ccc(OC)cc2)cc1	?	-105*	-14%	?	40µM*	?
Cc1cccc(Nc2nc(NCc3ccco3)nc(N3CCOCC3)n2)c1	?	82	2.3µM*	?	-22%	-6%
COc1cccc2c1C(=O)c1c(O)c3c(c(O)c1C2=O)C[C@@](O)(C(=O)CO)C[C@@H]3O[C@@H]1C[C@H](N)[C@H](O)[C@H](C)O1	/	/	/	/	-18%	-26%
CCOC(=O)c1c(C)oc2c1c(C(c1ccccc1)N1CCOCC1)c(O)c1ccccc12 (stereo not drawn)	?	198	?	23µM*	74%	?
CCc1ccc(NC(=O)CCS(=O)(=O)c2ccc3c(c2)n(C)c(=O)c(=O)n3C)cc1	/	-29	1%[46.1 µM]	23%[46.1 µM]	-11%	/
CCOC(=O)c1sc(NC(=O)CCN2CC(C)OC(C)C2)c(C(=O)OCC)c1C (stereo not drawn)	/	/	4%	/	/	-1%
O=C(N1CCC[C@@H]1c1noc2ccccc12)C(F)(F)F	/	-9	/	/	/	/
CCCCN(C)CCCNC(=O)c1cc(-c2ccc(Br)s2)nc2ccccc12	/	-68*	13%[46.1 µM]	?	-9%	/
O=C1Cc2cc(S(=O)(=O)N3CCN(c4ccccc4)CC3)ccc2N1	-27%	36	-7%[46.1 µM]	-11%[46.1 µM]	-15%	8%
Cc1cn(CC(=O)NCCc2ccccn2)c(=O)[nH]c1=O	2.8µM*	13	/	/	-16%	/
COCOc1ccc(Br)cc1C(=O)[C@H]1O[C@H]1c1cccc(OC)c1	/	/	-17%[14.2 µM]	/	/	0%[12.9 µM]
COc1ccc(C2CC(=O)Oc3c(C(CCN4CCCCC4)c4ccc(N(C)C)cc4)c(OC)cc(OC)c32)cc1 (stereo not drawn)	-11%	-60*	/	/	-20%	1%
CCc1ccc(OCCNC(=O)c2ccccc2SCc2ccccc2)cc1	?	-88*	?	?	?	1%
C[C@@H]1COc2cc(F)ccc2S(=O)(=O)N1	/	/	/	-7%[46.1 µM]	/	/
Cc1ccc2nc(NC(=O)c3cccs3)sc2c1	-3%	14	3.2µM*	2.5µM*	-37%	-2%
O=C(O)Cn1nc(N2CCN(c3ccccc3)CC2)ccc1=O	/	-13	7%[46.1 µM]	18%[46.1 µM]	-12%	/
O=C1CCN(CCc2ccccc2)CCN1[C@H](CO)Cc1ccccc1	2.2µM*	-10	/	/	-11%	6%
